Measurements as given in PubChem BioAssay AID1460 (National Center for Advancing Translational Sciences (NCATS), 2008).
The whole screen tested about 270,000 compounds, of which about 5,800 (2.1%) were called active. Not shown: some 16% with an inconclusive outcome. Calls come from the whole dose curve; as a rule, active = well fitted inhibition curve with a large enough effect; inconclusive = small, poorly fitted or top-dose-only effect; inactive = flat fitted curve, though single readings scatter. The list comes from a sample in which actives are over-represented; it also holds similar structures and randomly drawn compounds. Entries that show only a call come without a potency.

target: Microtubule-associated protein tau (Homo sapiens) (UniProt P10636); test: qHTS for Inhibitors of Tau Fibril Formation, Thioflavin T Binding; settings: recombinant tau K18 P301L, heparin-induced fibrillization, ThT fluorescence; series mostly up to 57.4 µM; note: nearly all actives have a fitted effect of over 55% in size
Sequence (P10636 561-689 P618L limits assumed): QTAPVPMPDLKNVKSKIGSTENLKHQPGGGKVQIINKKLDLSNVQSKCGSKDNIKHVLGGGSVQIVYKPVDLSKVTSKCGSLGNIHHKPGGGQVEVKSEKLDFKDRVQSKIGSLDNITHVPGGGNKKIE
Procedure, shortened: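 ThT emission at 510 nm, taken 1 hr after adding 30 uM dye, quantifies aggregates formed when 20 uM heparin acts on human tau K18 P301L for 6 hr at 37 C.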
Potency is the fitted concentration of half-maximal effect.

SMILES	Potency
CCc1cccc(C)c1Nc1c(-c2ccc(N(C)C)cc2)nc2ncccn12	14.1 µM (active)
O=C(Nc1ccc(Br)cc1)c1ccc(Br)c(S(=O)(=O)NCc2ccccc2)c1	inactive
CCOC(=O)c1[nH]c2ccc(OC)cc2c1NC(=O)CCN1CCN(Cc2ccccc2)CC1	inactive
O=C(Nc1ccc(C(=O)OCc2cc(=O)n3nc(C4CC4)sc3n2)cc1)c1ccc(F)cc1	inactive
C[N+](C)(CCCCCC[N+](C)(C)CCCN1C(=O)c2cccc3cccc(c23)C1=O)CCCN1C(=O)c2cccc3cccc(c23)C1=O	inactive
Cc1ccnc(Nc2nc3ccccc3s2)n1	inactive
COc1ccc(OC)c(-c2noc(N3CCN(c4cc(Cl)ccc4C)CC3)n2)c1	inactive
COc1ccc(-c2csc(NC(=O)COC(=O)c3ccc(Br)o3)n2)cc1	inactive
O=C(CCSCc1cccc(F)c1)NCc1ccccc1	inactive
COc1ccc(/C=C2/SC(=O)N(CCCCCC(=O)Nc3ccccc3C(=O)O)C2=S)cc1	11.2 µM (active)
COc1ccc2nc(Nc3nc(-c4cc5ccccc5oc4=O)cs3)sc2c1	inactive
Cc1nn(CC(=O)N/N=C/c2ccc(F)cc2)c(C)c1[N+](=O)[O-]	inactive
Oc1ccc(/C=N/NC2=NCCCCC2)c(O)c1	inactive
Cc1nc2ccccc2nc1N/N=C/c1ccc(O)cc1O	14.1 µM (active)
COc1cc(OC)c(NC(=O)Cc2ccc(-n3c(C)nc4cccnc43)cc2)cc1Cl	inactive
O=[N+]([O-])c1cccc(C2=NCCS2)c1	inactive
CCOC(=O)c1c(NC(=O)COc2cc(C)ccc2C(C)C)sc(C)c1C	25.1 µM (active)
Cc1ccc(Cc2nc3ccccc3nc2SCC(=O)Nc2cccc(C(F)(F)F)c2)cc1	inactive
CCc1cccc(C)c1NS(=O)(=O)c1ccc(-c2cc(C)no2)s1	inactive
COc1ccc(Cn2ccc3nc(C)c(C(=O)Nc4ccc(C)c(F)c4)cc3c2=O)cc1	inactive
CCOc1ccccc1CNC(=O)c1ccc2c(c1)nc1n2CCC(C)C1 (stereo unspecified)	inactive
COC(=O)N/N=C/c1ccc(-c2ccc(Cl)c(Cl)c2)o1	inactive
Cc1cccc(C)c1Nc1c(-c2ccccc2O)nc2ncccn12	inactive
O=C(CNC(=O)C(c1ccccc1)c1ccccc1)N/N=C\c1ccc2c(c1)OCO2	inactive
Cc1nn(C)c2c1c(C(F)(F)F)cc(=O)n2C(C)C(=O)NCc1ccc(Cl)cc1 (stereo unspecified)	inactive
COc1ccc2nc(NC(=O)c3ccc(Br)s3)sc2c1	inactive

SMILES	Potency
Cc1ccc(Cl)cc1NC(=O)Cc1ccc(-n2c(C)nc3cccnc32)cc1	inactive
O=C(c1ccc(Cl)cc1)c1ccc(OCC(O)CN2CCCCC2)cc1 (stereo unspecified)	inactive
COc1ccc(C(=O)Nc2ccc3c(c2)OCO3)cc1OC	inactive
CCn1cc2nc(SCc3ccccc3Cl)n(CCc3ccccc3)c(=O)c2n1	inactive
N#C/C(=C/c1ccc(N2CCCCC2)o1)C(=O)NCCc1c[nH]c2ccccc12	4.47 µM (active)
O=[N+]([O-])c1ccc(N2CCN(c3ccc(O)cc3)CC2)c(Cl)c1	6.31 µM (active)
CCc1ccccc1NC(=O)Cn1c(=O)n(CC2CCC(C(=O)NCCc3ccccc3)CC2)c(=O)c2ccccc21 (stereo unspecified)	inactive
Cc1ccc(OC(=O)CSc2nnc(-c3cccs3)o2)cc1	inactive
Nc1nc(SCc2ccccc2Cl)n[nH]1	inactive
Cc1ccc(NC(=O)c2ccc(CN3CC(=O)N4CCCCC4C3=O)cc2)c(Cl)c1 (stereo unspecified)	inactive
COc1ccccc1CNC(=O)C(=O)NCC(c1ccco1)S(=O)(=O)c1ccc(F)cc1 (stereo unspecified)	inactive
O=C(COc1ccccc1)OCc1cc(=O)n2nc(-c3cccs3)sc2n1	inactive
CCOc1cccc(NC(=O)c2ccc(F)c(S(=O)(=O)N(CC)c3cccc(C)c3)c2)c1	inactive
CN1/C(=C\C(=O)c2cccnc2Cl)C(C)(C)c2ccccc21	inactive
Oc1ccc(N=Cc2sc3ccccc3c2Cl)cc1	7.08 µM (active)
Cc1ccc(S(=O)(=O)Nc2nc3ccccc3s2)cc1[N+](=O)[O-]	inactive
CS(=O)(=O)c1ccc2c(c1)SC1=NC(=O)/C(=C/c3ccco3)C(=N)N12	7.08 µM (active)
CCOc1ccc(OCC)c(NC(=O)c2cc(C)nc3c2c(C)nn3-c2cccc(Cl)c2C)c1	inactive
O=C(/C=C/c1ccccc1)c1ccccc1O	inactive
Cc1noc(/C=C/N(C)C)c1S(=O)(=O)N1CCCC(C(=O)Nc2cccc(F)c2)C1 (stereo unspecified)	inactive
CCN1C(=O)/C(=C2\SC(N3CCCCC3)=NC2=O)c2ccccc21	11.2 µM (active)
CCc1ccccc1NC(=O)CSc1nnc(-c2ccccc2)c(-c2ccccc2)n1	inactive
Cc1ccc(CNC(=O)CSc2c(C)cnc3c2c(=O)n(C)c(=O)n3C)cc1	inactive
COc1ccc(N2CCN(C(C)=C3C(=O)c4ccccc4C3=O)CC2)cc1	inactive
COc1ccccc1Nc1c2c(nc3ccc(NC(=O)/C=C/c4cc(OC)c(OC)c(OC)c4)cc13)CCCC2	14.1 µM (active)
CCOC(=O)Cc1csc(NC(=O)Nc2ccccc2)n1	inactive

SMILES	Potency
CCCCN(CC)CCCNC(=O)c1nn(C)c2c1CS(=O)(=O)c1ccccc1-2	inactive
COc1ccc(/C=C2\SC(=S)N(CC(=O)NNC(=O)c3ccncc3)C2=O)cc1	inactive
CCOC(=O)c1cc(-c2ccc(OC)c(S(=O)(=O)Nc3ccc(OC)cc3OC)c2)on1	inactive
CCN(CC)c1ccc(/C=N/NC(=O)c2cnccn2)c(O)c1	5.62 µM (active)
O=C(NCc1ccccn1)c1cc(-c2ccccc2Cl)on1	inactive
COc1ccc(N2C(=O)CC(Nc3ccc(F)cc3)C2=O)c([N+](=O)[O-])c1 (stereo unspecified)	inactive
CCCCc1nn2c(=O)cc(COC(=O)c3ccc(NC(=O)c4ccccc4C)cc3)nc2s1	inactive
CC(=O)Nc1cccc(/C(C)=N/NC(=O)c2ccccc2Cl)c1	inactive
Fc1cc(F)c2nc(Nc3nc4c(F)cccc4s3)sc2c1	inactive
Cc1nonc1NC(=O)CSc1nc2ccccc2cc1C#N	1.78 µM (active)
Cc1ccc(-n2c(C)cc(/C=N/Nc3ccc([N+](=O)[O-])cn3)c2C)c(C)c1	3.98 µM (active)
COc1cccc(C(=O)NCc2ccc3c(c2)CCN3C(=O)c2ccncc2)c1	inactive
Cc1ccc2c(c1)-c1c(cnn1CC(=O)Nc1ccccc1C#N)CO2	inactive
C/C(CC1CC(C)(C)OC1=O)=N/Nc1nc(-c2ccccc2)cs1 (stereo unspecified)	25.1 µM (active)
CCC(=O)N1N=C(c2ccc(OC)cc2)CC1c1cn(-c2ccccc2)nc1-c1cccs1 (stereo unspecified)	inactive
CN(C)c1ccnc2sc(C(=O)c3ccccc3)c(N)c12	inactive
CCOc1ccc(OCC)c(NC(=O)CN(c2ccc(C)cc2)S(=O)(=O)c2c(C)n[nH]c2C)c1	inactive
Cc1cc(N/N=C/c2ccccc2F)c2ccccc2n1	inactive
CCOC(=O)c1c(S(=O)(=O)N2CCC(C(=O)NCc3ccccc3OC)CC2)c(C)n(C)c1C	inactive
Cc1cc(/C=N/n2cnnc2)c(C)n1-c1cccc(C(=O)O)c1	inactive
COc1ccc2c(c1OC)C(=O)OC2c1c(O)nc(SC)n(-c2ccccc2)c1=O (stereo unspecified)	inactive
O=C1c2ccccc2C(=O)c2c1cccc2N1CCN(Cc2ccccc2)CC1	14.1 µM (active)
CCOC(=O)c1c(-c2cccc(C)c2)csc1NC(=O)c1c(-c2ccccc2)noc1C	inactive
CC(=O)N1CCN(c2ccc(NCc3ccc(C(C)C)cc3)cc2)CC1	12.6 µM (active)
COc1ccc(CNC(=O)c2cc3c(s2)-c2ccccc2OC3)cc1	inactive
CC[C@@H]1Cc2cc(O)ccc2C2=C1c1ccc(O)cc1C[C@H]2CC	17.8 µM (active)

SMILES	Potency
CC1=C(c2ccc(C)c(C)c2)S(=O)(=O)NC1=NCc1ccccc1Cl	inactive
Cc1ccc2oc3c(c(=O)c2c1)C(c1ccc([N+](=O)[O-])cc1)N(CCCN1CCOCC1)C3=O (stereo unspecified)	inactive
CCC1S/C(=N/N=C/c2ccco2)NC1=O (stereo unspecified)	inactive
CCOC(=O)c1c(NC(C)=O)c2c3c(sc2n1Cc1c(C)cc(C)cc1C)CCCC3	inactive
O=C(Nc1nc(-c2ccncc2)cs1)C1COc2ccccc2O1 (stereo unspecified)	28.2 µM (active)
O=C1CSC2(C(=O)N(Cc3ccccc3)c3ccccc32)N1c1cccc(F)c1 (stereo unspecified)	inactive
COc1ccc(CNC(=O)CSc2nc3ccccc3nc2Cc2ccccc2)cc1	inactive
COc1cccc(C(=O)Nc2nnc(S(=O)(=O)N3CCOCC3)s2)c1	3.16 µM (active)
COc1ccc(CN2C(=O)CC(Cc3ccc(C)cc3)C2=O)cc1OC (stereo unspecified)	inactive
O=C(Cc1ccc(F)cc1)N/N=C/c1ccc2c(c1)OCO2	inactive
CC(C)CCN(C(=O)Nc1ccc(Cl)c(Cl)c1)C(C)c1cccs1 (stereo unspecified)	inactive
O=C(N/N=C/c1ccc2c(c1)OCO2)c1ccc(Cn2cc([N+](=O)[O-])cn2)o1	inactive
CCC(=O)N1c2ccccc2CC1C(=O)N1CCN(c2cccc(OC)c2)CC1 (stereo unspecified)	inactive
CCn1c2c(c(=O)n3ncc(C(=O)N4CCN(c5ccccc5)CC4)c13)CN(Cc1ccc(OC)cc1)CC2	inactive
COc1cccc2sc(NNC(=O)c3nc4ccccc4s3)nc12	7.94 µM (active)
Cc1csc2nc(COC(=O)c3ccc(NC(=O)COc4ccccc4F)cc3)cc(=O)n12	inactive
Cc1ccc2nc(CNC(=O)c3ccccc3)[nH]c2c1	inactive
O=c1[nH]c2c(c(=O)n1Cc1ccccc1)CCC2	inactive
CCOC(=O)c1ccccc1NS(=O)(=O)c1ccc(OC)cc1	inactive
Cc1cccc(C2CC(=O)Oc3c2c(=O)n(C)c2ccccc32)c1 (stereo unspecified)	inactive
CC1(C)CC(=O)c2ccc(O)cc2O1	inactive
CNc1nc(-c2ccccc2OC)nc2ccccc12	inactive
O=C(NC(Nc1nc2ccc([N+](=O)[O-])cc2s1)(C(F)(F)F)C(F)(F)F)c1ccccc1	inactive
